D3 antag: blocks the human D3 dopamine receptor; max response, negative = inhibition, %; 2.5% of 360,000 active; P35462; D3R cells, DiscoveRx beta-arrestin luminescence, antagonist mode; stronger effect = lower value; in the data active = max response below about -50%; inconclusive = no clear call, values can overlap the other calls
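Cells expressing the human receptor were seeded at 1500 cells/well, incubated overnight at 37 degrees C in 5% CO2, then exposed to library compounds with dopamine controls for 90 minutes at 37 degrees C before luminescent detection.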
IDH1 R132H inh: human IDH1 R132H inhibition; O75874; IDH1-R132H enzyme, NADPH consumption, diaphorase/resazurin fluorescence; Potency, µM (series often up to 76.6 µM), hits mostly inhibitors; 0.093% of 390,000 active; note: nearly all actives have a fitted effect of over 65% in size
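IDH1-R132H (0.5 ug/mL) preincubated 30 min with compound, then NADPH (0.016 mM) and alpha-KG (2 mM) added; 80 min at RT, pH 7.5. Remaining NADPH coupled via diaphorase/resazurin to fluorescence (540/590 nm); concentration-response curves normalized to no-enzyme control.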
B2AR arrestin: agonists driving beta-arrestin recruitment to human beta2-adrenergic receptor. P07550. beta-arrestin recruitment to beta2AR, cell-based reporter. Potency, µM (titrated, usually from 46.1 µM), actives largely listed as activators. 0.02% of 330,000 active. AID 492947; note: nearly all actives have a fitted effect of over 65% in size
Target sequence (P07550 whole entry, looked up): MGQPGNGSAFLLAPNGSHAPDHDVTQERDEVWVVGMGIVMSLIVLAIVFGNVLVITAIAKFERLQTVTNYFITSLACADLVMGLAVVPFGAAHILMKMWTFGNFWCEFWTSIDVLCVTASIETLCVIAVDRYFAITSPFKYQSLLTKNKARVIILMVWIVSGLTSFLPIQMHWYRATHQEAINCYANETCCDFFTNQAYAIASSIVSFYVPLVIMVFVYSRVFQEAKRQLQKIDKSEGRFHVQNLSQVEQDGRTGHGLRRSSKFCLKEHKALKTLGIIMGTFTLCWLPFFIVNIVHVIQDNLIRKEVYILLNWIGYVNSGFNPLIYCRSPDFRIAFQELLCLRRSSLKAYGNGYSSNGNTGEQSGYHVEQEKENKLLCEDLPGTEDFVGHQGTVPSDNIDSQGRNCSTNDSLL
Integrin act MD: activators of alpha7 integrin expression for muscular dystrophy; alpha7betagal myoblasts, beta-gal FDG fluorescence, 48 h; AID 624291; Potency, µM (series often up to 38.3 µM), usual class: activators; 0.064% of 350,000 active; note: nearly all actives have a fitted effect of over 60% in size
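Alpha7betagal+/- myoblasts (passage 13) were plated 16-24 hr, then exposed to compounds (1:260 dilution of DMSO stock) for 48 hours at 37C. After MPER lysis, β-galactosidase reporter activity was read as FDG fluorescence (ex 480/em 540) after 30 minutes.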
DRD3 agonist: D3 dopamine receptor (human) agonism. P35462. D3R DiscoveRx beta-arrestin cells, luminescence, 90 min. max activation, %. 0.58% of 410,000 active; in the data active = max activation above about 30%
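Cells at 1500/well, incubated overnight, then treated with pinned compounds (dopamine as control) for 90 min at 37 degrees C. DiscoveRx reagent added for 30 - 60 minutes at room temperature; luminescence read.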
Numbers stand for hits; i = inactive; ? = inconclusive; nt = not tested or not shown. An excerpt weighted towards active compounds, which were near 2.9% of everything screened. Unless noted, calls come from the whole dose curve; as a rule, active = well fitted curve in the direction sought with a large enough effect; inconclusive = small, poorly fitted or top-dose-only effect, or another doubt; inactive = no such curve, though single readings can be large; an effect the other way counts as inactive or inconclusive.

SMILES | D3 antag | IDH1 R132H inh | B2AR arrestin | Integrin act MD | DRD3 agonist
Cc1ccc(Oc2ncccc2NC(=O)CC2(CC(=O)O)CCCC2)c2c1CCC2 | i | i | i | i | i
O=C(O)c1ccccc1C1c2ccccc2Oc2ccccc21 | -72.4 | i | nt | i | i
O=c1[nH]c(Cc2ccccc2Cl)nc2ccccc12 | i | i | i | i | i
CCOC(=O)c1c(CSc2ccc(CC)cc2)oc2ccc(O)c(CN(C)C)c12 | -64 | i | i | i | i
COc1cccc(CN2CCCN(S(=O)(=O)c3ccc(Br)cc3)CC2)c1 | -57 | i | i | i | i
CN(CC(=O)Nc1cccc(F)c1)C(=O)CCc1nc2ccccc2c(=O)[nH]1 | i | i | i | i | i
Cc1nc(N2CCN(c3ccccn3)CC2)c2c(C)c(C(=O)Nc3c(C)cc(Br)cc3C)sc2n1 | i | i | i | i | i
COc1ccc(OCCCN(C)Cc2ccccc2)cc1 | i | i | i | i | i
Cc1ccc(C)c(Nc2nnc(-c3ccc(C)c(S(=O)(=O)NCC4CCCO4)c3)c3ccccc23)c1 (configuration not stated) | nt | i | nt | nt | i
Cn1c(=O)cc(SCC(=O)NCCCN2CCN(c3ccccc3F)CC2)c2ccccc21 | -71.1 | i | i | i | i
O=C(COC(=O)C1CC(=O)N(C2CCCCC2)C1)c1ccc(F)cc1 (configuration not stated) | -58 | i | i | i | i
COC(=O)c1[nH]c2cc(OC)ccc2c1NC(=O)CCN1CCCC(C)(C)C1 | -56.1 | i | i | i | i
COc1cccc(NC(=O)N(CCCN2CCOCC2)C(C)c2cc3ccccc3o2)c1 (configuration not stated) | -69.8 | i | i | i | i
O=C(NC1CCCCC1)C(c1ccc(F)cc1)N(Cc1ccco1)C(=O)Cn1nnc2ccccc21 (configuration not stated) | i | i | i | i | i
CCC(C(=O)NC(C)(C)C)n1c(-c2ccc(C)cc2)nc2ccccc21 (configuration not stated) | i | nt | nt | nt | 53
CCCC(=O)OCCNc1cc(Sc2nc3ccccc3[nH]2)c2nonc2c1[N+](=O)[O-] | -83 | i | i | i | i
c1ccc2c(-c3cc(C4CCNCC4)[nH]n3)cccc2c1 | i | i | i | i | i
Cc1cc(S(=O)(=O)Nc2cc3c(cc2NCc2ccccc2)n(C)c(=O)n3C)ccc1F | nt | i | nt | nt | i
COc1ccc(-c2csc(C(C)(O)c3cccc(OC)c3)n2)cc1 (configuration not stated) | i | nt | nt | nt | i
Cn1c(=O)c2c(n3cnnc13)-c1ccccc1CC21CCCC1 | -56.4 | i | i | i | i
CCOC(=O)N1CCN(CC(=O)N2c3ccccc3CCc3ccccc32)CC1 | i | i | i | i | i
Clc1ccc(-c2ccc(CNCc3ccccn3)o2)cc1 | -69 | i | i | i | i
O=C(Nc1ccc(F)cc1F)c1cc2c(=O)n3ccccc3nc2s1 | nt | nt | nt | nt | i
COC(=O)c1ccc(N)c(N=CC2=C(O)CC(C)(C)CC2=O)c1 | -51 | i | i | i | i
COc1ccc(/C=N/Nc2nc(Nc3ccccc3)nc(N3CCCC3)n2)cc1 | i | i | i | i | i
SMILES | D3 antag | IDH1 R132H inh | B2AR arrestin | Integrin act MD | DRD3 agonist
COc1ccc(C)cc1NC(=O)NCc1ccc2c(c1)CCN2C(=O)c1ccccc1 | nt | i | nt | nt | i
C=CCc1ccc(OCCOCCOc2ccc(C)cc2[N+](=O)[O-])c(OC)c1 | i | i | i | i | i
O=C(N/N=C/C1C(c2ccccc2)C1(Cl)Cl)c1cccc(Br)c1 (configuration not stated) | -53 | i | i | i | i
Cc1ccc(C)c(NC(=O)N2CCc3cc(S(=O)(=O)N4CCC(C)CC4)ccc32)c1 | nt | nt | nt | nt | i
O=C(OCn1ncc(Cl)c(Cl)c1=O)c1cccc(C(F)(F)F)c1 | -71 | i | i | i | i
CN(C)CCNc1ncnc2c1cnn2-c1ccc(Cl)cc1 | -64 | i | i | i | i
Cn1cc(CN2CCc3sccc3C2)c(-c2ccccc2F)n1 | -91 | i | i | i | i
CCCC1=C(C(=O)OCC)C(c2ccco2)C(C#N)=C(N)O1 (configuration not stated) | i | i | i | i | 48.0
Cc1sc2nc(C3CC3)nc(SCC(=O)N3CCc4ccccc4C3)c2c1C | i | i | i | i | 45.8
Cc1[nH]n(-c2ccccc2)c(=O)c1/C=N/O | i | i | i | i | i
c1ccc(OCCN2CCN(Cc3nc(-c4ccc5c(c4)OCO5)no3)CC2)cc1 | ? | i | i | i | 73
O=C(NCCN1CCOCC1)N1c2ccccc2Sc2ccccc21 | -53 | i | i | i | i
C#CCOCCOCCOCCNc1nc(N2CCN(C(=O)[C@H](Cc3ccc(O)cc3)n3cc(CCO)nn3)CC2)nc(N2CCN(C(=O)[C@H](Cc3ccc(O)cc3)n3cc(CCO)nn3)CC2)n1 | nt | nt | i | nt | nt
CCOC(=O)c1cccc(NC(=O)N2CC(CC)Oc3ccccc32)c1 (configuration not stated) | nt | i | nt | nt | i
CCC1=C[C@@H]2CN(C1)Cc1c([nH]c3ccccc13)[C@@](C(=O)OC)(c1cc3c(cc1OC)N(C)[C@H]1[C@@](O)(C(=O)OC)[C@H](OC(C)=O)[C@]4(CC)C=CCN5CC[C@]31[C@@H]54)C2 | nt | nt | nt | nt | i
CCC1CN(C(=O)N2CCC(C(=O)NCCC3=CCCCC3)CC2)c2cc(C)ccc2O1 (configuration not stated) | nt | i | nt | nt | i
OC(COC(c1ccccc1)c1ccccc1)CN1CCOCC1 (configuration not stated) | i | i | i | i | i
CCOc1ccc(CNS(=O)(=O)c2c(C(=O)N3CCC(C)CC3)c(C)n(C)c2C)cc1OC | nt | i | nt | nt | i
Cc1ccc(-c2csc3nc4cc(C(N)=O)ccc4c(=O)n23)cc1 | -61 | i | i | i | i
CCOc1ccc(C2CC(=O)NC(NC(=O)c3cccc(Cl)c3)=N2)cc1 (configuration not stated) | nt | i | nt | nt | i
CCN(CC)CCOC[C@H]1O[C@@H](O)[C@H](OCCN(CC)CC)[C@@H](O)[C@@H]1O | nt | nt | nt | nt | i
Cc1cccc(NC(=S)NNC(=O)c2csc3c2CCC(C)C3)c1 (configuration not stated) | i | i | i | i | i
CCc1cc2cccc(C)c2nc1SCC(=O)c1ccc(NC(C)=O)cc1 | i | i | i | i | 81.1
O=C1OCCN1CCN(CN1C(=O)CCC1=O)CN1C(=O)CCC1=O | -57 | i | i | i | i
COc1ccc(OCCCN2CCCC(C)C2)cc1 (configuration not stated) | -60 | i | i | i | i
COc1cc(NC(=O)CSc2ncnc3sc4c(c23)CCC(C)C4)c(C(=O)O)cc1OC (configuration not stated) | i | i | i | i | i
CCSc1nnc(NC(=O)c2nc(S(=O)(=O)Cc3ccc(F)cc3)ncc2Cl)s1 | -68 | i | i | i | i
CC(=O)Nc1ccc(Nc2nc3ccccc3nc2NS(=O)(=O)c2ccc(Cl)c([N+](=O)[O-])c2)cc1 | -91 | i | nt | i | i
Cc1cc(Cl)c(OCCOCCN2CCC(C)CC2)c(Br)c1 | -56 | i | i | i | i

Assay outcomes (PubChem BioAssay)
